Potency and affinity values are given separately. Results filed as inconclusive are left out. Active and inactive are the calls of the source. Unless noted, no rule for the calls is given here.
Key:
[1] = viability loss in HepG2 hepatoma cells – cell-based, cherry-picks, set 2, cytotoxicity control, dose response (AID 687002;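 active = a dose-response fit showing signal loss, with half-maximal concentration no higher than twice the top tested dose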)
[2] = viability loss in HeLa cells – cell-based, ATP luminescence, cherry-pick samples, cytotoxicity control, dose response (AID 687004;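 active = a fitted half-maximal concentration no higher than twice the top valid tested dose, with signal falling as cells die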;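 also: 0% = neutral control median and -100% = staurosporine 10 µM control median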)
[3] = PAX8 transcriptional activity inhibition in RMG-I – RMG-I cells, luciferase, cherry-pick, dose response (AID 687027;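 active = every replicate test run called active, with the signal dropping as expected and potency within twice the top valid dose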)
[4] = RMG-1 ovarian cancer cell viability loss – cherry-pick, dose response (AID 687029;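 active = signal drop whose fitted half-maximal concentration is at most twice the top valid dose, in every test run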;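 also: cells exposed to compound for 96 hours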)
[5] = IOSE-T80 viability loss, PAX8-independent line – cell-based, cherry-pick, selectivity assay for PAX8 inhibitor project, dose response (AID 687032;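 active = fitted half-maximal concentration for viability loss no higher than twice the top valid dose, in every repeat run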;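 also: cells exposed to compound for 96 h before reading; 0% = neutral control wells and -100% = 2 µM mitoxantrone kill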)
[6] = CMV-driven luciferase expression suppression in HEK293 – cell-based, luminescence, dry powder, counter-screen for Pax8 inhibitor project, dose response (AID 743020;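 active = signal-lowering compounds whose fitted half-maximal concentration is at or below twice the top tested dose in every run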;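 also: HEK293 cells stably expressing the CMV luciferase reporter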)
[7] = general cell-killing toxicity readout – plate reader, dry powder samples, cytotoxicity control for PAX8 inhibitor project, dose response (AID 743021)
[8] = IGROV1 cell killing – plate reader, dry powder samples, PAX8 inhibitor project, dose response (AID 743043);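 also: more negative means fewer viable cells or more cytotoxicity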
[9] = OVCAR-3 cell viability loss – plate reader, dry powder samples, PAX8 inhibitor project, dose response (AID 743044); conditions: max activity: at 35 µM, active compounds read low unless noted
[10] = toxicity toward immortalized ovarian surface epithelium – cell-based, plate reader, dry powder samples, cytotoxicity control for PAX8 inhibitor project, dose response (AID 743045);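 also: 0% = neutral control median and -100% = positive control median; more negative values mean more cell killing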
[11] = A2780 cell killing – plate reader, dry powder samples, cytotoxicity control, dose response (AID 743046);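 also: 0% = neutral control wells and -100% = cytotoxic reference compound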
[12] = OVCAR8 cell viability loss – plate reader, dry powder samples, PAX8 project, dose response (AID 743197)

COc1cccc(NC(=S)NC(=O)Cc2ccc(Cl)cc2)c1
inactive: outcome [1] | outcome [2]

Cn1cc(/C=C(\C(=O)O)C(C(=O)O)=C2CCCCC2)c2ccccc21
inactive: outcome [3] | outcome [4] | outcome [5] | outcome [6] | outcome [7]

COc1ccccc1C#Cc1ccc2c(c1)O[C@H](CN(C)C(C)=O)[C@H](C)CN([C@@H](C)CO)S2(=O)=O
inactive: outcome [1] | outcome [2]

O=[N+]([O-])c1cccnc1S(=O)(=O)c1ccccc1
inactive: activity change, negative = inhibition [3] -21.1% [at 8 µM]

Cc1csc(NC(=O)C(C)Oc2ccc(Br)cc2)n1 (configuration not stated)
inactive: outcome [3] | outcome [4] | outcome [5] | outcome [6] | outcome [7]

CN(CC(=O)Nc1cccc(F)c1)C(=O)CCCc1cccs1
inactive: outcome [3] | outcome [4] | outcome [5] | outcome [6] | outcome [7]

COc1ccc(C2Nc3ccccc3C(=O)N2c2ccc(F)cc2)cc1CSc1ccccn1 (configuration not stated)
inactive: outcome [3] | outcome [4]

CCCCCCCCC(=O)NCCOc1ccccc1
inactive: outcome [3] | outcome [4] | outcome [5] | outcome [6] | outcome [7]

COC(=O)C1=C(C)N(Cc2ccccc2)C(=S)NC1c1cccc(Br)c1 (configuration not stated)
inactive: outcome [1] | outcome [2]

c1ccc(COc2ccc(OCCN3CCCCC3)cc2)cc1
inactive: outcome [3] | outcome [4] | outcome [5] | outcome [6] | outcome [7]

CC1CCCC(NC(=O)COC(=O)c2ccccc2Sc2ccccc2C#N)C1C (configuration not stated)
inactive: outcome [3] | outcome [4] | outcome [5] | outcome [6] | outcome [7]

COC(=O)C1=C(C)N(Cc2ccc(F)cc2)C(=S)NC1c1ccccc1 (configuration not stated)
inactive: outcome [1] | outcome [2]

O=C(CSc1ncccc1-c1nc2ccccc2[nH]1)N1CCc2ccccc21
inactive: outcome [3]

COc1ccccc1NC(=S)NCc1ccc(Cl)cc1
inactive: outcome [1] | outcome [2]

COC(=O)C1=C(C)N(C)C(=S)NC1c1ccccc1 (configuration not stated)
inactive: outcome [1] | outcome [2]

Cc1ccc(NC(=O)C2CC(=O)N/C(=N/N=C/c3ccco3)S2)cc1C (configuration not stated)
inactive: outcome [3] | outcome [4] | outcome [5] | outcome [6] | outcome [7]

CC(C)CC1(C)N=C(c2ccccc2)C(=S)N1 (configuration not stated)
inactive: outcome [1] | outcome [2]

CCOc1ccc2ccccc2c1/C=N\NC(=O)OC
inactive: outcome [3] | outcome [4]

O=C(CCCC(=O)OCC(Cl)=C(Cl)Cl)Nc1ccc(F)cc1
inactive: outcome [3] | outcome [4] | outcome [5] | outcome [6] | outcome [7]

Cc1ccccc1NC(=S)NC(=O)CCc1ccccc1
inactive: outcome [1] | outcome [2]

S=C(Nc1cccc(Cl)c1)Nc1ccccc1Oc1ccccc1
inactive: outcome [1] | outcome [2]

O=C(CSc1ncnc2c1cnn2-c1cccc(Cl)c1)NCC1CCCO1 (configuration not stated)
inactive: outcome [1] | outcome [2]

COC(=O)C1=C(C)N(Cc2ccc(Cl)cc2)C(=S)NC1c1ccc(F)cc1 (configuration not stated)
inactive: outcome [1] | outcome [2]

COCCNC(=O)C/C(C)=N/NC(=O)C(=O)NC1CCCCC1
inactive: outcome [3] | outcome [4] | outcome [5] | outcome [6] | outcome [7]

O=C(O)CCCNC(=O)C(c1ccccc1)c1ccccc1
inactive: outcome [3] | outcome [4] | outcome [5] | outcome [6] | outcome [7]

O=C(c1cccs1)N1C[C@H](O)[C@@H](n2cc(C3CC3)nn2)C[C@@H]1c1ccccc1
inactive: outcome [3] | outcome [4] | outcome [5] | outcome [6] | outcome [7]

C[C@H]1CCCCO[C@@H](CN(C)Cc2ccncc2)[C@@H](C)CN([C@@H](C)CO)C(=O)c2cc(NC(=O)Nc3ccccc3)ccc2O1
inactive: outcome [1] | outcome [2]

Cn1c(SCC(=O)c2ccccc2)nnc1-c1ccccn1
inactive: outcome [3]

Cc1ccc(C(=O)NC(=S)Nc2ccccc2N2CCCC2)cc1[N+](=O)[O-]
inactive: outcome [1] | outcome [2]

O=C(c1ccc2c(c1)OCO2)N1CCN(c2ccc(C(F)(F)F)cn2)CC1
inactive: outcome [3] | outcome [4] | outcome [5] | outcome [6] | outcome [7]

COC(=O)CN1C(=S)N(C)C(=O)C1CC(=O)Nc1ccccc1 (configuration not stated)
inactive: outcome [3] | outcome [4] | outcome [5] | outcome [6] | outcome [7]

CCCCNC(=O)/C(=C/c1ccccc1)NC(C)=O
inactive: outcome [3] | outcome [4] | outcome [5] | outcome [6] | outcome [7]

O=C(Cc1ccccn1)N[C@@H]1CC[C@@H](CCn2cc(-c3ccccc3)nn2)O[C@H]1CO
inactive: outcome [3] | outcome [4] | outcome [5] | outcome [6] | outcome [7] | outcome [8] | max activity [9] 6.29% | outcome [10] | outcome [11] | outcome [12]

N/C(=N\OS(=O)(=O)c1cccc([N+](=O)[O-])c1)c1ccncc1
inactive: outcome [3] | outcome [4] | outcome [5] | outcome [6] | outcome [7]

CN1[C@@H]2Cn3c(ccc(-c4ccccc4)c3=O)[C@H]1[C@@H](C(=O)NC1CCCCC1)[C@@H]2CO
inactive: outcome [3] | outcome [4] | outcome [5] | outcome [6] | outcome [7] | outcome [8] | max activity [9] -24.4% | outcome [10] | outcome [11] | outcome [12]

COc1ccc(-c2cn(CC[C@H]3CC[C@H](NC(=O)Cc4ccccn4)[C@@H](CO)O3)nn2)cc1
inactive: outcome [3] | outcome [4] | outcome [5] | outcome [6] | outcome [7] | outcome [8] | max activity [9] -17.4% | outcome [10] | outcome [11] | outcome [12]

COc1ccccc1NC(=O)N1CCCCN2[C@H](CO)[C@H](c3ccc(-c4ccc(C)cc4)cc3)[C@H]2C1
inactive: outcome [3] | outcome [4] | outcome [5] | outcome [6] | outcome [7] | outcome [8] | max activity [9] 15.5% [at 1 µM, active compounds read low] | outcome [10] | outcome [11] | outcome [12]

C[C@@H]1CN([C@@H](C)CO)C(=O)c2cccc(NS(=O)(=O)c3ccc(F)cc3)c2O[C@H]1CN(C)Cc1ccc(-c2ccccc2)cc1
inactive: outcome [3] | outcome [4] | outcome [5] | outcome [6] | outcome [7] | outcome [8] | max activity [9] 17.5% | outcome [10] | outcome [11] | outcome [12]

Cc1ccc(NC(=O)NC(=O)COc2ccc(Cl)cc2Cl)c(C)c1
inactive: outcome [3] | outcome [4] | outcome [5] | outcome [6] | outcome [7]

C[C@@H]1CN([C@@H](C)CO)C(=O)c2cc(NC(=O)Nc3ccccc3)ccc2O[C@@H](C)CCCCO[C@H]1CN(C)Cc1ccc(Cl)c(Cl)c1
inactive: outcome [3] | outcome [4] | outcome [5] | outcome [6] | outcome [7] | outcome [8] | max activity [9] -10.5% [at 8 µM, active compounds read low] | outcome [10] | outcome [12]

C[C@@H]1CCCCO[C@@H](CN(C)CC2CCCCC2)[C@H](C)CN([C@H](C)CO)C(=O)c2cc(NC(=O)Nc3ccccc3)ccc2O1
inactive: outcome [3] | outcome [4] | outcome [5] | outcome [6] | outcome [7] | outcome [8] | max activity [9] -37.2% [at 4.2 µM, active compounds read low] | outcome [10] | outcome [12]

Cc1ccc(-c2ccc([C@@H]3[C@@H]4CN(Cc5ccccc5F)C[C@H]3N4)cc2)cc1
inactive: outcome [3] | outcome [4] | outcome [5] | outcome [6] | max activity [9] -28% | outcome [10] | outcome [12]

O=C(C[C@H]1C[C@@H]2c3cc(NC(=O)C4CCOCC4)ccc3O[C@@H]2[C@@H](CO)O1)NCc1ccc(Oc2ccccc2)cc1
inactive: outcome [3] | outcome [4] | outcome [5] | outcome [6] | outcome [8] | max activity [9] -14.4% [at 4.2 µM, active compounds read low] | outcome [10] | outcome [11] | outcome [12]

C[C@H]1CN([C@@H](C)CO)C(=O)c2cccc(NC(=O)Nc3ccc(C(F)(F)F)cc3)c2O[C@H]1CN(C)C(=O)NC1CCCCC1
inactive: outcome [3] | outcome [4] | outcome [5] | outcome [6] | outcome [7] | outcome [8] | max activity [9] -14.7% [at 8 µM, active compounds read low] | outcome [10]

O=C(C[C@@H]1C[C@@H]2c3cc(NC(=O)Nc4ccccc4F)ccc3O[C@@H]2[C@H](CO)O1)NCc1ccc(Oc2ccccc2)cc1
inactive: outcome [3] | outcome [4] | outcome [5] | outcome [6] | outcome [7] | outcome [8] | max activity [9] 14% [at 0.5 µM, active compounds read low] | outcome [10] | outcome [11] | outcome [12]

C[C@H]1CCCCO[C@H](CN(C)Cc2ccccc2)[C@@H](C)CN([C@@H](C)CO)C(=O)c2cc(NC(=O)Nc3ccc(C(F)(F)F)cc3)ccc2O1
inactive: outcome [3] | outcome [4] | outcome [5] | outcome [6] | outcome [7] | outcome [10] | outcome [11]

C[C@H]1CCCCO[C@@H](CN(C)Cc2ccc(C(=O)O)cc2)[C@@H](C)CN([C@@H](C)CO)C(=O)c2cc(NS(=O)(=O)c3ccc(Cl)cc3)ccc2O1
inactive: outcome [3] | outcome [4] | outcome [5] | outcome [6] | outcome [7] | outcome [8] | max activity [9] 4.48% | outcome [10] | outcome [11] | outcome [12]

O=C1/C(=C\c2ccco2)SC(=S)N1c1ccc(O)cc1
inactive: outcome [3] | outcome [4] | outcome [5] | outcome [6] | outcome [7]

O=C(C[C@H]1C[C@H]2c3cc(NS(=O)(=O)c4ccc(F)cc4)ccc3O[C@H]2[C@H](CO)O1)NCc1ccc(-c2ccccc2)cc1
inactive: outcome [3] | outcome [4] | outcome [5] | outcome [6] | outcome [7] | outcome [8] | max activity [9] 10.6% [at 1 µM, active compounds read low] | outcome [10] | outcome [11] | outcome [12]

C[C@@H]1CN([C@H](C)CO)C(=O)c2cccc(NC(=O)Nc3ccc(C(F)(F)F)cc3)c2O[C@H]1CN(C)CC1CC1
inactive: outcome [3] | outcome [4] | outcome [5] | outcome [6] | outcome [7] | outcome [8] | max activity [9] -14% [at 0.26 µM, active compounds read low] | outcome [10] | outcome [11] | outcome [12]
